TGFb SMAD3 inh: qHTS for Inhibitors of TGF-b; hit rate 1.2% among 410,000; Potency, µM (doses to about 46.1 µM), hits mostly inhibitors; AID 588855, 2011; HepG2 CAGA-GFP TGF-b/SMAD3 reporter, GFP fluorescence, 18 h; TGF-beta stimulated, 500 pg/mL final; note: nearly all actives have a fitted effect of over 65% in size
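Cell-based qHTS in HEPG2 carrying a CAGA-GFP Smad reporter; compounds added before 500 pg/mL final TGF-beta, 18 h incubation at 37 degrees C, GFP fluorescence quantified per cell by imaging cytometry.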
S2 tox: Viability Counterscreen for Primary qHTS for Inhibitors of ATXN expression; S2 cells (HEK-293 line with an ATXN2-luciferase reporter) viability, CellTiter-Fluor protease fluorescence, 24 h; Potency, µM (doses to about 56.7 µM), most hits filed as cytotoxic; hit rate 0.49% among 400,000; note: nearly all actives have a fitted effect of over 40% in size
mIDH1 inhibitor: qHTS for Inhibitors of mutant isocitrate dehydrogenase 1 (IDH1): qHTS | Potency, µM (top dose mostly 76.6 µM), usual class: inhibitors | AID 602179, 2012 | Isocitrate dehydrogenase [NADP] cytoplasmic (Homo sapiens), O75874 | hit rate 0.093% among 390,000 | IDH1-R132H enzyme, NADPH consumption, diaphorase/resazurin fluorescence; note: nearly all actives have a fitted effect of over 65% in size
Target sequence (O75874 whole entry R132H, stated change not applied): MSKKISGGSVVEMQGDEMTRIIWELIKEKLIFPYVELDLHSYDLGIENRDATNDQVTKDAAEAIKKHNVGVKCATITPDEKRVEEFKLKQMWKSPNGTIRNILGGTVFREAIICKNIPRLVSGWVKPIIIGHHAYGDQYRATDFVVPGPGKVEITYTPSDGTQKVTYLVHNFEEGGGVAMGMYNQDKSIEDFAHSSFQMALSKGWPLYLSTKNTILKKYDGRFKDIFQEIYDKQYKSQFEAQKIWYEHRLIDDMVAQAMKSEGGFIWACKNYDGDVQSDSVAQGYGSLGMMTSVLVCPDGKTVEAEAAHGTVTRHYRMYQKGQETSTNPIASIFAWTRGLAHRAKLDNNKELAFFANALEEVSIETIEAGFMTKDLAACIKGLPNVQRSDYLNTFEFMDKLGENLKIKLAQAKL
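IDH1-R132H (0.5 ug/mL dispensed) in pH 7.5 Tris buffer was preincubated 30 min with compound, then given a substrate mix of 0.016 mM NADPH and 2 mM alpha-KG for 80 min at room temperature; remaining NADPH was read by diaphorase/resazurin fluorescence.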
LDHA block: qHTS assay for inhibitors of human lactate dehydrogenase; activity change, % (values are at about 110 or 230 µM); hit rate 0.15% among 480,000; purified LDHA, NADH/diaphorase-resazurin fluorescence; stronger effect = lower value; L-lactate dehydrogenase A chain (Homo sapiens), P00338; in the data active = activity change below about -30%; inconclusive = mostly about -25% to -30%
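Enzyme activity of human lactate dehydrogenase 5 (2 nM; 0.06 mM NADH, 0.2 mM pyruvate, 5 min, RT) is measured via a resazurin/diaphorase fluorescence readout of residual NADH.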
HepG2 tox-1: qHTS for Inhibitors of TGF-b: Cytotox Counterscreen; AID 588856, 2011; HepG2 CAGA-GFP viability, ATP luminescence, 18 h; Potency, µM (titrated, usually from 46.1 µM), most hits filed as cytotoxic; hit rate 0.76% among 410,000
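HepG2 CAGA-GFP cells (1000/well, DMEM with 1% FBS) received compound, then TGF-beta at 500 pg/mL final, and were incubated 18 hours at 37 degrees C. Viability was read by CellTiter-Glo luminescence. Media-only wells were set as complete cell-killing and DMSO as no toxicity.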
ATXN2 expr inh: Primary qHTS for Inhibitors of ATXN expression; Potency, µM (titrated, usually from 57 µM), usual class: inhibitors; HEK-293 ATXN2-luciferase reporter, luminescence, 24 h; hit rate 0.72% among 360,000; AID 1745845, 2022; note: nearly all actives have a fitted effect of over 55% in size
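qHTS (up to 57 uM final) was run with 24 h compound exposure of reporter cells at 37 °C. Each well was multiplexed: SteadyGlo luminescence measured ATXN2-luciferase expression after a fluorogenic Gly-Phe-AFC viability readout (25 uM final).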
TGFb confirm: qHTS for Inhibitors of TGF-b: Confirmation of Cherry Picks; AID 720534, 2013; shares compounds with TGFb SMAD3 inh; HepG2 CAGA-GFP TGF-b reporter, GFP fluorescence, 18 h; cells stimulated with TGF-beta, 500 pg/mL; hit rate 63% among 1,600; Potency, µM (doses to about 46.1 µM), hits mostly inhibitors; note: nearly all actives have a fitted effect of over 65% in size
HepG2 tox-2: qHTS for Inhibitors of TGF-b: Cytotox Counterscreen for Cherry Picks; shares compounds with TGFb SMAD3 inh; HepG2 CAGA-GFP viability, ATP luminescence, 18 h; cells stimulated with TGF-beta, 500 pg/mL; Potency, µM (series often up to 46.1 µM), actives largely listed as inhibitors; hit rate 27% among 1,600; note: nearly all actives have a fitted effect of over 70% in size
TGFb CCL64 inh: qHTS for Inhibitors of TGF-b: CCL64 Cells Orthogonal Assay for Cherry Picks; AID 720536, 2013; hit rate 41% among 1,600; shares compounds with TGFb SMAD3 inh; CCL64 CAGA-GFP reporter, TGF-b stimulated, GFP fluorescence, 18 h; Potency, µM (series often up to 46.1 µM), usual class: inhibitors; note: nearly all actives have a fitted effect of over 65% in size
TGFb COP inh: qHTS for Inhibitors of TGF-b: Hit Validation in HepG2 Cells using COP promoter. AID 720537, 2013. HepG2 COP-GFP TGF-b reporter, GFP fluorescence, 18 h; cells stimulated by added recombinant TGF-beta. hit rate 3% among 1,600. shares compounds with TGFb SMAD3 inh. Potency, µM (highest dose often 46.1 µM), usual class: inhibitors; note: nearly all actives have a fitted effect of over 70% in size
Numbers stand for hits; i = inactive; ? = inconclusive; nt = no result shown; ! = not active in a repeat. Rows were chosen to be rich in hits. Some 2.2% of all compounds tested hit in one or more screens of this group. Unless noted, calls come from the whole dose curve; as a rule, active = well fitted curve in the direction sought with a large enough effect; inconclusive = small, poorly fitted or top-dose-only effect, or another doubt; inactive = no such curve, though single readings can be large; an effect the other way counts as inactive or inconclusive.

SMILES	TGFb SMAD3 inh	S2 tox	mIDH1 inhibitor	LDHA block	HepG2 tox-1	ATXN2 expr inh	TGFb confirm	HepG2 tox-2	TGFb CCL64 inh	TGFb COP inh
C#CCOCCOCCOCCNc1nc(N2CCN(C(=O)[C@H](CCCCN)n3cc([C@@H](N)C(C)CC)nn3)CC2)nc(N2CCN(C(=O)[C@H](Cc3ccc(O)cc3)n3cc([C@@H](N)CC(C)C)nn3)CC2)n1 (some centres not stated)	?	i	i	i	i	i	nt	nt	nt	nt
C[C@H](NC(=O)c1ncn2c1C(=O)NC[C@H]2C)c1ccccc1	i	i	i	i	i	i	nt	nt	nt	nt
O=S(=O)(NCc1ccco1)N1CCCCCC1	i	i	i	i	i	i	nt	nt	nt	nt
CCCC(=O)N1CCN(c2ccc(NC(=O)c3ccc([N+](=O)[O-])o3)cc2Cl)CC1	5.6µM	i	i	i	11µM	?	3.7µM	13µM	23µM	?
COc1ccc(OCCN2CCC(C(=O)NC(c3ccc(OC)cc3)c3ccccn3)CC2)cc1 (configuration not stated)	i	i	nt	i	i	i	nt	nt	nt	nt
CC(C)(C)c1ccc(C(=O)NCC(c2cccs2)S(=O)(=O)c2cccs2)cc1 (configuration not stated)	i	?	i	i	i	i	nt	nt	nt	nt
CCS(=O)(=O)c1ncc(Cl)c(C(=O)Nc2ccc(S(=O)(=O)N3CCC(C)CC3)cc2)n1	4.5µM	14µM	i	i	1.8µM	i	4.6µM	4.6µM	2.1µM	9.2µM
CCN1C(=O)N[C@@H](c2cccc(C(F)(F)F)c2)C(C(=O)OC)=C1C	i	i	i	i	i	i	nt	nt	nt	nt
C=CCC[C@H](Cc1ccc(F)cc1)C(=O)OC[C@@H](Cc1c[nH]c2ccccc12)NC(=O)[C@H](CC=C)CC(=O)N(CCO)Cc1ccccc1	11µM	20µM	i	i	i	?	12µM	?	18µM	i
Cc1ccc(S(=O)(=O)N2CCN(CC(O)COc3ccccc3)CC2)cc1 (configuration not stated)	i	i	i	i	i	i	nt	nt	nt	nt
O=C(OCCCc1cc2ccccc2c(=O)o1)c1ccco1	i	i	i	i	i	i	nt	nt	nt	nt
CCn1c(=O)c(C(=O)Nc2nc3ccccc3[nH]2)c(O)c2ccccc21	2µM	i	i	i	i	i	i	?	?	i
C[C@]12c3[nH]c4ccc(Cl)cc4c3CCN1C(=O)[C@@H](CC(=O)NCC13CC4CC(CC(C4)C1)C3)C[C@@H]2C(=O)N1CCOCC1	10µM	?	i	i	i	?	21µM	?	?	i
Cc1cc(C)cc(NS(=O)(=O)c2ccc3[nH]cc(C(=O)NCc4ccco4)c(=O)c3c2)c1	?	?	i	i	i	?	nt	nt	nt	nt
CCOC(=O)C1CCCN(S(=O)(=O)c2ccc3[nH]c(=O)ccc3c2)C1 (configuration not stated)	i	i	i	i	i	i	nt	nt	nt	nt
C(=C\c1ccccc1)/CN1CCN(C(c2nnnn2C2CCCC2)C2CC2)CC1 (configuration not stated)	7.94µM	?	nt	i	i	i	?	i	i	i
COc1ccc(CNC(=O)[C@@H]2CCCN2C(=O)[C@@H]2Cc3ccccc3CN2C(=O)OC(C)(C)C)cc1	11µM	i	i	i	i	i	13µM	i	i	i
CCOC(=O)c1c(C)[nH]c(C(=O)N/N=C/c2ccc(Br)cc2)c1C	1.41µM	?	i	i	i	i	0.92µM	i	?	i
C(=C\c1ccccc1)/CN1CCN(C(c2cccs2)c2nnnn2Cc2ccccc2)CC1 (configuration not stated)	11.2µM	?	nt	i	i	?	16.4µM	?	?	i
O=S(=O)(NC1CCCC1)c1ccc(S(=O)(=O)N2CCc3ccccc32)cc1	?	?	i	i	i	?	9.2µM	i	i	i
CC1(C)CC(=O)C(C=NCCCN2CCOCC2)=C(O)C1	i	i	i	i	i	i	nt	nt	nt	nt
Cc1ccccc1OCCN1C(=O)C(=O)c2cccc(C)c21	i	i	i	i	i	i	nt	nt	nt	nt
O=C(COc1cccc2ccccc12)Nc1ccc(Cl)cc1C(=O)O	11µM	i	i	?	i	i	16µM	8.2µM	?	i
CSc1ccccc1NCC(=O)N1CCNC1=O	nt	nt	nt	i	nt	nt	nt	nt	nt	nt
O=C(Nc1cccc(Cl)c1)Nc1nnc(-c2ccncc2)s1	7.9µM	nt	i	i	i	?	10µM	?	6.5µM	i
SMILES	TGFb SMAD3 inh	S2 tox	mIDH1 inhibitor	LDHA block	HepG2 tox-1	ATXN2 expr inh	TGFb confirm	HepG2 tox-2	TGFb CCL64 inh	TGFb COP inh
CCCCN(C(=O)Cc1ccc(S(=O)(=O)N2CCOCC2)s1)c1c(N)n(CCCC)c(=O)[nH]c1=O	?	i	i	i	i	i	i	i	i	i
CCOC(=O)C1=C(CC)Nc2ccccc2N=C1NC(=O)c1cc(C)on1	i	i	i	i	i	i	nt	nt	nt	nt
Oc1ccc(C[C@@H](CN2CCC[C@@H]2CN2C(=S)NC[C@@H]2Cc2ccccc2)N2C[C@H](Cc3ccccc3)N(CCc3ccccc3)C2=S)cc1	i	?	nt	i	i	i	nt	nt	nt	nt
COc1ccc(S(=O)(=O)N2CCCCCC2)cc1C(=O)N(C)Cc1ccc(Cl)cc1Cl	16µM	?	i	i	i	?	18µM	i	?	i
CC[C@]12c3[nH]c4cc(-c5ccco5)ccc4c3CCN1C(=O)[C@@H](CC(=O)NCCC1=CCCCC1)C[C@@H]2C(=O)N1CCN(C(=O)c2ccco2)CC1	14µM	?	i	i	i	i	?	i	?	i
O=C(c1ccc(Br)cc1)N(Cc1nc2ccccc2c(=O)[nH]1)C1CCCC1	11µM	i	i	i	i	i	23µM	i	i	i
CC1Sc2ccc(S(=O)(=O)CCC(=O)N3CCN(c4cccc(Cl)c4)CC3)cc2NC1=O (configuration not stated)	16µM	i	i	i	i	?	18µM	?	?	i

Screening results: PubChem BioAssay, National Center for Advancing Translational Sciences (NCATS)
